The term viability denotes a read-out of living cells in per cent, often relative to untreated cells.

Inconclusive results are not listed. A number with no mark means an inactive call. Activity calls are given as the source filed them. The call rests on the fitted dose curve; in most records, active means well fitted curve in the direction sought with a large enough effect; inconclusive means small, poorly fitted or top-dose-only effect, or another doubt; inactive means no such curve, though single readings can be large; an effect the other way counts as inactive or inconclusive.

The nature of experiment [1]: BET inhibitor-based combinations targeting novel dependencies in MECOM-rearranged (r) AML: SET-2 cell line (AID 2202231). Further: nearly all actives have a fitted effect of over 35% in size.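 On viability: plate controls were DMSO treated cells for no effect and wells without cells for full effect.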 Conditions: SET-2 AML cells viability, CellTiter-Glo luminescence, 48 h; viability: hits give low values, concentration not given here. The gist of the method: (§1)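 Viability of cells (500 per well) is scored by luminescent CellTiter-Glo at 48 hr post-dosing. Eleven-point titrations are normalized to DMSO and empty controls and reduced to AUC values.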
(In general: In ATP-based viability assays light output follows the ATP content of the culture.)

Experiment [2] is described as follows: BET inhibitor-based combinations targeting novel dependencies in MECOM-rearranged (r) AML: MV-4-11 cell line (AID 2202233). Further: nearly all actives have a fitted effect of over 45% in size. In short, it runs like this: (§2)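 Using pin-tool transfer, drugs were added in 11 doses to cells (500/well), incubated 48 hr, and assessed with CellTiter-Glo. Z-AUC is a mean-centring transformation applied separately to each screened line.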

Experiment [3] can be described thus: BET inhibitor-based combinations targeting novel dependencies in MECOM-rearranged (r) AML: HNT-34 cell line (AID 2202234). Further: nearly all actives have a fitted effect of over 35% in size. In short, it runs like this:
as §2

Experiment [4] in a line: BET inhibitor-based combinations targeting novel dependencies in MECOM-rearranged (r) AML: UCSD-AML1 cell line (AID 2202235). Further: nearly all actives have a fitted effect of over 40% in size. The gist of the method: as §2
Experiment [5] in a line: BET inhibitor-based combinations targeting novel dependencies in MECOM-rearranged (r) AML: AML-191 cell line (AID 2202236; further: nearly all actives have a fitted effect of over 35% in size). In short, it runs like this:
as §1

Experiment [6] in a line: BET inhibitor-based combinations targeting novel dependencies in MECOM-rearranged (r) AML: AML-194 cell line (AID 2202237; further: nearly all actives have a fitted effect of over 40% in size). The gist of the method: as §1
Experiment [7] in a line: BET inhibitor-based combinations targeting novel dependencies in MECOM-rearranged (r) AML: OCI-AML3 cell line (AID 2202232). Further: nearly all actives have a fitted effect of over 35% in size. The following applies: Potency: OCI-AML3 viability. The gist of the method:
as §1
Potency means the concentration at half of the fitted maximal effect.

For `CCCc1cc(C(=O)N[C@H](Cc2ccc(-c3cccc(OC(F)(F)F)c3)nc2)C(=O)N[C@@H]2CCNC2)sc1C`, the Potency in experiment [1] is 20.9 µM (active); in experiment [2] it was 9.34 µM (active); in experiment [3] it was 11.8 µM (active); in experiment [4], 10.5 µM (active); in experiment [5], 16.6 µM (active); in experiment [6], 14.8 µM (active).

With `CCC[C@H](NC(=O)[C@@H]1[C@H]2CCC[C@H]2CN1C(=O)[C@@H](NC(=O)[C@@H](NC(=O)c1cnccn1)C1CCCCC1)C(C)(C)C)C(=O)C(=O)NC1CC1`, in experiment [1], the Potency is 0.263 µM (active). The Potency result in experiment [7] and in experiment [6] was “inactive” throughout.

In the case of `CCN(C)S(=O)(=O)Nc1ccc(F)c(C(=O)c2c[nH]c3ncc(-c4cnc(C5CC5)nc4)cc23)c1F`, the Potency in experiment [1] is 18.6 µM (active); in experiment [2], 23.5 µM (active); in experiment [3], 4.17 µM (active); in experiment [4], 20.9 µM (active); in experiment [5] it was 16.6 µM (active).

For `CSC[C@H]1CN(Cc2c[nH]c3c(N)ncnc23)C[C@@H]1O`, in experiment [1], the viability is 110%. Further, the Potency result in experiment [2], in experiment [3], in experiment [4] and in experiment [5] was “inactive” in each case.

For the compound `CC(C)(C(=O)NCC(F)(F)C(F)(F)F)C(=O)N[C@@H]1C(=O)Nc2ccccc2-c2ccccc21`, the viability in experiment [1] is 105%. The Potency entry in experiment [2], in experiment [3], in experiment [4], in experiment [5] and in experiment [6] was “inactive” throughout.

`CONC(=O)c1ccccc1Nc1cc(Nc2cc(C)nn2C(C)C)ncc1Cl`: in experiment [1], the viability is 86.2%. Also, the Potency in experiment [2] is 14.8 µM (active).

For `O=c1cc(N2CCOCC2)oc2c(-c3ccc4c(c3)OCCO4)csc12`, the Potency was 3.32 µM (active) in experiment [1]; 2.09 µM (active) in experiment [2]; 5.25 µM (active) in experiment [3]; 3.32 µM (active) in experiment [4]; 5.25 µM (active) in experiment [5]; 2.95 µM (active) in experiment [6].

For `O=S(=O)(NCCNC/C=C/c1ccc(Br)cc1)c1cccc2cnccc12`, the Potency in experiment [1] and in experiment [2] was 14.8 µM (active) in each case.

`CN1C(=O)N[C@H](Cc2c[nH]c3c(Cl)cccc23)C1=O`: the viability in experiment [1] was 113%. Moreover, in experiment [2], the Potency was 37.2 µM (active). In addition, the Potency result in experiment [3], in experiment [4] and in experiment [5] was “inactive” in each case.

For `Cc1ccc(NS(=O)(=O)c2ccc3c(c2)C2C=CCC2C(c2ccc(C(=O)O)cc2)N3)cc1C` (stereo unspecified), the viability in experiment [1] was 109%. The Potency result in experiment [2], in experiment [3], in experiment [4], in experiment [5] and in experiment [6] was “inactive” in each case.

For the compound `C[C@@H](O[C@H]1OCCN(Cc2n[nH]c(=O)[nH]2)[C@@H]1c1ccc(F)cc1)c1cc(C(F)(F)F)cc(C(F)(F)F)c1`, the Potency was 20.9 µM (active) in experiment [1], 18.6 µM (active) in experiment [7] and 16.6 µM (active) in experiment [5].

Take `C=C1/C(=C\C=C2/CCC[C@]3(C)[C@@H]([C@H](C)CCCC(C)(C)O)CC[C@@H]23)C[C@@H](O)C[C@@H]1O`: the viability in experiment [1] is 99.5%. The values for the Potency in experiment [7] and in experiment [6] were 20.9 µM (active) and 23.5 µM (active), respectively.

As to `CC1(C)SCCN(S(=O)(=O)c2ccc(OCC#CCO)cc2)[C@H]1C(=O)NO`, the viability in experiment [1] is 96.5%. The Potency entry in experiment [7] and in experiment [5] was “inactive” throughout.

With `Nc1nccc2c1ncn2[C@@H]1C=C(CO)[C@@H](O)[C@H]1O`, the Potency is 0.525 µM (active) in experiment [1], 0.166 µM (active) in experiment [2] and 0.833 µM (active) in experiment [3].

`CN(C)Cc1cccc(N=C(c2ccccc2)c2c(O)[nH]c3cc(C(=O)N(C)C)ccc23)c1`: the Potency in experiment [1] was 20.9 µM (active); in experiment [2], 6.61 µM (active); in experiment [3] it was 14.8 µM (active).

For `N#Cc1ccc(N(Cc2ccc(Br)cc2)n2cnnc2)cc1`, the viability in experiment [1] is 93.5%. Besides, the Potency was 20.9 µM (active) in experiment [2] and 16.6 µM (active) in experiment [3]. For the same compound, the Potency entry in experiment [4], in experiment [5] and in experiment [6] was “inactive” in each case.

Turning to `C[C@@H]1N=C(N)NC(N(C)C)=N1`, the viability in experiment [1] is 102%. Also, the Potency entry in experiment [2], in experiment [3], in experiment [4], in experiment [5] and in experiment [6] was “inactive” in each case.

As for `CCC(C(=O)O)C1CCC(C)C(C(C)C(O)C(C)C(=O)C(CC)C2OC3(C=CC(O)[C@@]4(CC[C@](C)(C5CC[C@@](O)(CC)C(C)O5)O4)O3)C(C)CC2C)O1` (stereo partly specified), the Potency is 5.25 µM (active) in experiment [1]; 1.66 µM (active) in experiment [2]; 0.525 µM (active) in experiment [3]; 13.2 µM (active) in experiment [4]; 2.35 µM (active) in experiment [5]; 1.18 µM (active) in experiment [6].

Regarding `COCCn1c2c([n+](Cc3cnccn3)c1C)C(=O)c1ccccc1C2=O`, the Potency in experiment [1] was 1.18 µM (active); in experiment [2], 0.0661 µM (active); in experiment [3], 0.166 µM (active); in experiment [4], 0.105 µM (active); in experiment [5], 0.148 µM (active); in experiment [6], 0.186 µM (active).

Turning to `Cn1cc(-c2nc(N[C@@H]3CCCC[C@@H]3N)c(F)c3c2C(=O)NC3)cn1`, the viability in experiment [1] is 112%. Besides, the figures for the Potency in experiment [2] and in experiment [3] were 0.148 µM (active) and 2.35 µM (active), respectively.

Consider `Cn1c(-c2ccccc2C(F)(F)F)nnc1C12CCC(c3noc(C4CC(F)(F)C4)n3)(CC1)CC2`, for which the viability in experiment [1] was 105%. Also, the Potency in experiment [2] was 16.6 µM (active). Also, the Potency result in experiment [3], in experiment [4], in experiment [5] and in experiment [6] was “inactive” throughout.

For the compound `COc1cc2c(NC3CCN(C4CCCCC4)CC3)nc(N3CCCN(C(C)C)CC3)nc2cc1OCCCN1CCCCC1`, the viability in experiment [1] is 109%. For the same compound, the Potency in experiment [2] is 7.42 µM (active).

As to `CCCCCCCCCCCC1=C(O)C(=O)C=C(O)C1=O`, the viability in experiment [1] was 115%. The Potency in experiment [2] was 13.2 µM (active).

As for `COc1cc([C@@H]2c3cc4c(cc3[C@@H](O[C@@H]3O[C@@H]5CO[C@@H](C)O[C@@H]5[C@H](O)[C@@H]3O)[C@H]3COC(=O)[C@H]23)OCO4)cc(OC)c1O`, the Potency in experiment [1] is 5.25 µM (active); in experiment [2] it was 0.166 µM (active); in experiment [3], 1.48 µM (active); in experiment [4], 0.833 µM (active); in experiment [5], 1.32 µM (active); in experiment [6], 2.09 µM (active).

For the compound `CC[C@H](Nc1ncnc2nc[nH]c12)c1oc2ccccc2c(=O)c1-c1cccc(F)c1`, the viability in experiment [1] is 93.4%. For the same compound, in experiment [2], the Potency is 6.61 µM (active).

These data come from PubChem BioAssay (NCATS).
